Assay outcomes as filed in PubChem.
Most compounds without a hit are left out; they make up all but 18% or so of the library.
KAT2A inh: blocks human GCN5L2 histone acetyltransferase. Q92830. GCN5L2 HAT assay, ThioGlo1 CoA-SH fluorescence. Potency, µM (doses to about 58.9 µM), hits mostly inhibitors. 390,000 tested, 0.21% active
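Free CoA generated was detected with ThioGlo1 (50uM) fluorescence at Ex340nm/Em540nm, read immediately and after 20 min at room temperature. Enzyme, 20 nM in HEPES pH 7.5 buffer, saw compounds 15 min before adding 75uM H3(1-25) peptide and 70uM acetyl-CoA.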
TDP1 cell CPT: growth inhibition of DT40 Tdp1-/-;hTDP1 cells with camptothecin (screen for TDP1 inhibitors); Potency, µM (series often up to 46.2 µM), most hits filed as inhibitors; 420,000 tested, 12% active; chicken DT40 Tdp1-/-;hTDP1 cells + 20 nM CPT, ATP luminescence, 48 h; further: nearly all actives have a fitted effect of over 55% in size
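Chicken DT40 Tdp1-/- cells complemented with human TDP1, 400 cells/well, exposed to compounds plus 20 nM camptothecin for at least 48 h at 37 C; viability read as ATP content by CellTiter-Glo luminescence.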
PLK1 PBD inh: PLK1 (human) polo-box domain binding inhibition; Potency, µM, usual class: inhibitors; P53350; Plk1 PBD binding of FITC phosphopeptide, fluorescence polarization; 360,000 tested, 2.8% active; further: series mostly up to about 57 µM; nearly all actives have a fitted effect of over 65% in size
TDP1 inh: blocks human tyrosyl-DNA phosphodiesterase 1. 350,000 tested, 0.28% active. Q9NUW8. AID 485290. Potency, µM (series often up to 130 µM), usual class: inhibitors. recombinant TDP1, AlphaScreen DNA substrate cleavage; further: nearly all actives have a fitted effect of over 40% in size
Target sequence (Q9NUW8 whole entry, looked up): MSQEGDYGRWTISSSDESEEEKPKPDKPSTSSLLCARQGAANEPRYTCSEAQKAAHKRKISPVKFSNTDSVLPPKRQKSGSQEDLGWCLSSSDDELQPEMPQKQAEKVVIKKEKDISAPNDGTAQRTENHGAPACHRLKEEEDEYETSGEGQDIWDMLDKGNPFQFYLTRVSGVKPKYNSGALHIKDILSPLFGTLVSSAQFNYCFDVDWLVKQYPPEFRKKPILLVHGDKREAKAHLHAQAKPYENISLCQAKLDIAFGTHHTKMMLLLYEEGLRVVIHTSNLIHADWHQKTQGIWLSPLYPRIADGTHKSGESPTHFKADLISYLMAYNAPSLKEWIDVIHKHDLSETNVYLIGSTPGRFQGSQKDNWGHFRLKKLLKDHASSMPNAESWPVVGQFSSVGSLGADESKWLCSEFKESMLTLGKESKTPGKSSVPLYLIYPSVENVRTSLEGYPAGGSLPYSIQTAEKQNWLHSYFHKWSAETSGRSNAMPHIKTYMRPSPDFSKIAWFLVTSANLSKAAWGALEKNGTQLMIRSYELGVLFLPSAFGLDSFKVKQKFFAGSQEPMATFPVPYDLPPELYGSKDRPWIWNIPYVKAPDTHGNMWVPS
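Here, a 5' biotin and 3' phosphotyrosine-FITC DNA oligonucleotide reports Tdp1 activity: intact substrate bridges AlphaScreen beads, while cleavage leaves a 3' phosphate and drops signal. All incubations at room temperature.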
DT40 TDP1 no CPT: qHTS for Inhibitors of human tyrosyl-DNA phosphodiesterase 1 (TDP1): qHTS in cells in absence of CPT; 420,000 tested, 15% active; Potency, µM (highest dose often 46.2 µM), usual class: inhibitors; DT40 Tdp1-/- hTDP1 cells, no CPT, ATP luminescence, 48 h; further: nearly all actives have a fitted effect of over 55% in size
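Growth kinetics read by CellTiter-Glo luminescence after ≥48 hr at 37 °C. Cells: DT40 Tdp1-/- stably carrying human TDP1, 400 per well, compound exposure in the absence of CPT (DMSO vehicle).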
VDR inh: vitamin D3 receptor (human) inhibition; P11473; VDR-SRC2-3 peptide fluorescence polarization, 2 h; Potency, µM, usual class: inhibitors; 400,000 tested, 0.93% active; AID 504847
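Measured by FP: displacement of SRC2-3 coactivator peptide from VDR by library compounds, following a two-hour ambient incubation.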
A number is an active result; n = inactive; u = inconclusive; x = no result shown; ! = a repeat was not active; [ ] = dose if it differs, or a comment. The call rests on the fitted dose curve; in most records, active means well fitted curve in the direction sought with a large enough effect; inconclusive means small, poorly fitted or top-dose-only effect, or another doubt; inactive means no such curve, though single readings can be large; an effect the other way counts as inactive or inconclusive.

SMILES	KAT2A inh	TDP1 cell CPT	PLK1 PBD inh	TDP1 inh	DT40 TDP1 no CPT	VDR inh
c1ccc(Cn2c[n+](Cc3ccccc3)c3ccccc32)cc1	n	3.3µM	n	n	2.9µM	n
CSc1ccc(CN(C)CC(=O)Nc2c(F)cccc2F)cc1	n	20.6µM	n	n	u	n
Cc1ccc([C@H]2N[C@]3(CCCN(Cc4ccc(F)cc4)C3=O)[C@H]3C(=O)N(C)C(=O)[C@@H]23)cc1	x	u	n	x	13µM	x
CCCCCCOC(=O)C[N+](C)(C)CCOC1CC2CCC1(C)C2(C)C (stereo not given)	n	u	n	n	u	n
C[C@@H]1CN([C@@H](C)CO)C(=O)c2cc(Br)cnc2O[C@H]1CN(C)C(=O)c1ccc2c(c1)OCO2	x	n	n	x	n	x
Cc1ccccc1Nc1nnc(SCc2cc(=O)n3ccsc3n2)s1	u	u	n	n	16.4µM	n
COCCN1Cc2cc3cc(C)ccc3nc2SC1=Nc1cccc(OC)c1	n	u	n	n	n	n
C=CCn1c(=N)n(CC(=O)c2cccc([N+](=O)[O-])c2)c2ccccc21	n	u	n	n	u	n
CCC(=O)OCC(=O)[C@@]1(OC(=O)CC)[C@H](C)C[C@@H]2[C@H]3CCC4=CC(=O)C=C[C@]4(C)[C@]3(Cl)[C@@H](O)C[C@@]21C	n	x	x	n	x	n
COc1ccc(C(=O)Nc2nc(CC(=O)NCCc3cccc(OC)c3)cs2)cc1	n	u	n	n	15µM	n
Cc1ccc(Cl)cc1NC(=O)C1CCN(C(=O)c2cnn(-c3ccccc3)c2-n2cccc2)CC1	n	n	x	n	20.6µM	n
CCNC(=O)c1ccc2c(c1)sc1nc(-c3cccc(OC)c3)cn12	n	6.51µM	x	n	7.31µM	n
CCCC/C=C/C(NC(=O)c1ccco1)c1ccccc1 (stereo not given)	x	x	x	n	x	x
COc1cc(-c2[nH]ncc2CN2CCSCC2)cc(OC)c1OC	n	u	n	n	14.6µM	n
CC(=O)c1ccc(Nc2nc(C(N)C3CCCCC3)cs2)cc1 (stereo not given)	x	13µM	n	x	11.6µM	x
Nc1[nH]c(C(=O)c2ccccc2)c(-c2ccc(Br)cc2)c1C(=O)NCCc1c[nH]c2ccccc12	x	u	n	x	18.4µM	x
Cn1ncc2c(N3CCN(c4ccc(Cl)c(Cl)c4)CC3)ncnc21	n	10.3µM	n	n	7.31µM	n
CC(C)(CO)CNC(=O)CCc1nnc(-c2ccc(-c3ccccc3)cc2)o1	n	u	n	x	21µM	n
Cc1c(Nc2cc(N3CCOCC3)c3nonc3c2[N+](=O)[O-])c(=O)n(-c2ccccc2)n1C	n	x	x	n	x	x
CCO/C(C)=N/Oc1cncnc1	x	n	n	x	n	x
COC(=O)[C@@H]1CCCN1Cc1ccc2c(c1)CN(Cc1cc(OC)c3c(c1)OCO3)CCO2	x	n[9.04 µM]	x	x	u	x
COC(=O)CCC(=O)N1CCC(CCC(=O)NCc2ccc(F)cc2)CC1	n	n	n	x	n	u
Cc1ccc(NS(=O)(=O)c2cc(N)ccc2Cl)c(C)c1	n	n	23.8µM	n	n	n
CCCSc1ncc(Cl)c(C(=O)Nc2ccc(S(=O)(=O)Nc3ncccn3)cc2)n1	n	n	n	n	n	n
NC(c1csc(Nc2ccc(C(=O)NCCCO)cn2)n1)C1CCCCC1 (stereo not given)	x	n	n	x	u	x
SMILES	KAT2A inh	TDP1 cell CPT	PLK1 PBD inh	TDP1 inh	DT40 TDP1 no CPT	VDR inh
OCCN1CCN(Cc2cccc(Oc3ccc(Cl)cc3)c2)CC1	n	u	n	n	u	n
Clc1ccc(/C=C/c2ccncc2)cc1Cl	x	n	x	x	n	x
Cc1ccc(S(=O)(=O)N2CCC(=O)N([C@H](COC(=O)Nc3ccccc3)Cc3ccccc3)CC2)cc1	x	u	n	x	18µM	x
COc1ccc(-c2csc(N3N=C(C)C(C)C3=O)n2)cc1 (stereo not given)	n	u	n	n	u	n
CCc1cccc(C)c1NC(=O)CN(C)Cc1ccccc1F	n	14.6µM	n	n	16.4µM	n
CC(C)CC(=O)Nc1ccnn1C1CCN(C(=O)c2ccc(Cl)cc2F)CC1	n	u	n	n	u	n
COCCNC(=O)C1(C)CCCN(CCOc2ccc(Cl)cc2)C1 (stereo not given)	x	u	n	x	15µM	x
COc1cccc(C(=O)c2c(-c3ccccc3)ncc3cc(OC)c(OC)cc23)c1	n	u	n	n	u	n
Cc1ccc(COC[C@H](CC(C)C)N2CCN(C(=O)c3cccc(C(F)(F)F)c3)CCC2=O)cc1	x	u	n	x	u	x
O=C(Nc1ccc(C(=O)O)cc1)Nc1cccc2ccccc12	n	n	n	n	n	n
Cc1ccc2[nH]c(=O)c3cc(C(=O)N(C)c4ccc(C)c(C)c4)sc3c2c1	n	10µM	n	n	10µM	n
COc1ccc(CN(C(=O)Cc2c[nH]c3ccccc23)C(C(=O)NC2CCCCC2)c2ccc(C)o2)cc1 (stereo not given)	n	u	n	n	18µM	n
CC(=O)N=c1scc(-c2ccccc2)n1-c1cccc(O)c1	n	u	n	n	16.4µM	n
CCN(C(=O)C1CCN(c2ncnc3c2nc2n3CCCCC2)CC1)c1cccc(Cl)c1	n	u	x	n	u	n
CCCCn1c(O)c(N=Nc2ccccc2O)c2ccccc21	n	23µM	n	n	u	n
COc1ccc(Oc2nc(-c3ccccn3)nc3ccccc23)cc1	u	3.3µM	n	n	4.1µM	n
CC(=O)C(=Cc1ccc(-c2ccccc2)cc1)C(=O)c1ccccc1	x	18µM	n	x	u	x
CCOC(=O)C1CCCN(C(=O)CN2C(=O)/C(=C/c3ccc(OC)cc3)Oc3ccccc32)C1 (stereo not given)	u	u	n	n	13µM	n
CC(=O)NNC(=O)c1csc(-c2csc(C)n2)n1	n	n	n	n	n	n
CCCC(=O)NCCCCNC(=O)CCC	n	n	n	n	n	n
COc1ccc(C(=O)NCCc2sc(-c3ccc(Cl)cc3)nc2C)c(OC)c1	n	16.4µM	x	n	u	n
O=C(Cn1cccc1C(=O)c1ccccc1)NCc1cccc(Cl)c1	n	u	24µM	n	u	n
Cc1ccc(Nc2c([N+](=O)[O-])c(=O)oc3ccccc23)cc1	n	u	n	n	11.6µM	n
Cc1occc1-c1nnc(SCC(=O)Nc2nc(-c3ccccc3)cs2)o1	n[0.501 µM]	n	n	n	u	n
